LmPK inh = qHTS Assay for Inhibitors of Leishmania Mexicana Pyruvate Kinase (LmPK); Q27686; purified LmPK, Kinase-Glo ATP luminescence, 1 h; Potency, µM (doses to about 57.5 µM), inactives show at the highest dose activity change, negative = inhibition, hits mostly inhibitors; actives 0.37% (n = 290,000); note: % is set by controls: 0 for no effect and ±100 for the full control effect
Target sequence (Q27686 whole entry, looked up): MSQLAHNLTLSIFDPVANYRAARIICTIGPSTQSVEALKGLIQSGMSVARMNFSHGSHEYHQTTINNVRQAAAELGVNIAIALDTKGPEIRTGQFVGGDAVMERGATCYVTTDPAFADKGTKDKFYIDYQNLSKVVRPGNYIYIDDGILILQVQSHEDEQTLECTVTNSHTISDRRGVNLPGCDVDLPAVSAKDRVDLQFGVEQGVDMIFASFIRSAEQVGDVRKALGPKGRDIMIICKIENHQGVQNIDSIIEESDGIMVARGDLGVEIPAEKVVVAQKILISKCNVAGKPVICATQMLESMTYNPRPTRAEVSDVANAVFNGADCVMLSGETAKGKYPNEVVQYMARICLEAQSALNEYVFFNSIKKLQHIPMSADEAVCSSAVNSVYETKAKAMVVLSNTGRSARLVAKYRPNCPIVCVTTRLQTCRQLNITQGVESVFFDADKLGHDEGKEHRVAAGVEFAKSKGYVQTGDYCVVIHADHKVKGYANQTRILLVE
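Kinase-Glo luminescence read after 1 h RT reaction of 0.1 nM LmPK with 0.5 mM PEP and 0.1 mM ADP. Activity scaled between uninhibited and enzyme-free controls.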
TbPYK inhibitor = qHTS of Trypanosoma Brucei Inhibitors. actives 0.12% (n = 410,000). Potency, µM (highest dose often 76.8 µM), for inactives: top-dose activity, negative = inhibition, usual class: inhibitors. TbPYK enzyme, Kinase-Glo Plus ATP luminescence, 45 min. pyruvate kinase (Trypanosoma brucei), Q57TT1; note: % is set by controls: 0 for no effect and ±100 for the full control effect; nearly all actives have a fitted effect of over 50% in size
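Enzyme and substrate buffer are dispensed first and compound is pin-transferred. ADP at 130 uM final then starts the reaction, which runs 45 min at room temperature. Detection reagent is added for 10 min before luminescence is imaged.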
Sm TGR inh = qHTS Assay for the Inhibitors of Schistosoma Mansoni Peroxiredoxins | actives 3% (n = 360,000) | Schistosoma mansoni thioredoxin glutathione reductase (TGR), Q962Y6 | purified TGR, DTNB reduction, TNB absorbance 405 nm | Potency, µM (top dose mostly 114 µM), for inactives: at the highest dose activity change, negative = inhibition, actives largely listed as inhibitors | AID 485364, 2010; note: % is set by controls: 0 for no effect and ±100 for the full control effect; nearly all actives have a fitted effect of over 60% in size
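Kinetic colorimetric format: TGR-catalysed, NADPH-driven DTNB reduction monitored via TNB absorbance. Enzyme dispensed at 20 nM; compound exposure 15 min at room temperature before reaction start.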
NS1 inh = qHTS Assay for Inhibitors of Influenza NS1 Protein Function | Potency, µM (titrated, usually from 46.1 µM), for inactives: at the top dose activity, positive = more growth | actives 0.4% (n = 270,000) | AID 2326, 2010; calls by dose curve; note: actives are rising curves; nearly all actives have a fitted effect of over 50% in size
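Compounds were scored for reversing the slow growth caused by influenza A NS1 in S. cerevisiae, measured by optical density at 600 nm. Assay medium contained 2% galactose at pH 6.0; NS1-free yeast of the same strain were the positive control.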
Giardia FBPA inh-1 = qHTS Assay for Inhibitors of Fructose-1,6-bisphosphate Aldolase from Giardia Lamblia | Potency, µM (highest dose often 59.6 µM), for inactives: at the top dose activity, negative = inhibition, most hits filed as inhibitors | AID 2451, 2010 | actives 0.71% (n = 290,000) | purified Giardia FBPA | A8B2U2; note: % is set by controls: 0 for no effect and ±100 for the full control effect; nearly all actives have a fitted effect of over 55% in size
Target sequence (A8B2U2 whole entry, looked up): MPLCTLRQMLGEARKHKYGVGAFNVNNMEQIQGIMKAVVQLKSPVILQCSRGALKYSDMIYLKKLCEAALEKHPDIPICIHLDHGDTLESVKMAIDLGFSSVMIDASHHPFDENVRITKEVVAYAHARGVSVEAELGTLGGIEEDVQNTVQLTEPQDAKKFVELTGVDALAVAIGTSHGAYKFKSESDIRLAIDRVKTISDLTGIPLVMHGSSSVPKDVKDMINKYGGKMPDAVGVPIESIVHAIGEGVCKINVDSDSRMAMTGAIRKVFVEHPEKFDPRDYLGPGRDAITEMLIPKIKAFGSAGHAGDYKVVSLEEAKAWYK
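40 nM FBPA preincubated 10 min at RT with compound (up to 57.5 uM final), then substrate plus GAPDH/TPI/NAD/arsenate coupling and diaphorase/resazurin added. Fluorescence read after 20 min at RT, 525/598 nm.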
RE007 growth inh = qHTS Assay for Inhibitors of the HIV-1 protein Vpr | AID 651644, 2012 | Potency, µM (titrated, usually from 92.2 µM), without a hit: top-dose activity change, negative = less growth, hits mostly inhibitors | S. pombe RE007 Vpr strain, BacTiter-Glo ATP luminescence, 24 h | actives 0.21% (n = 360,000); active = well fitted falling curve with a large enough effect; inconclusive = small, poorly fitted or top-dose-only effect; inactive = no such curve, though single readings can be large or run the other way; note: % is set by controls: 0 for no effect and ±100 for the full control effect; nearly all actives have a fitted effect of over 50% in size
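Fission yeast strain RE007, carrying one chromosomally integrated HIV-1 vpr copy, was seeded at OD 0.01 in PMG+AL medium with 23 nL pinned compound. After 24 h at 30 °C and 99% humidity, viability was read by BacTiter-Glo luminescence.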
Giardia growth = qHTS Assay for Inhibitors of Fructose-1,6-bisphosphate Aldolase from Giardia Lamblia: Giardia lamblia growth inhibition. shares compounds with Giardia FBPA inh-1. Potency, µM (series often up to 57.5 µM), inactives show at the top dose activity change, negative = inhibition, usual class: inhibitors. AID 2785, 2010. Giardia lamblia trophozoite growth inhibition. actives 5% (n = 1,500);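 note: trophozoites exposed to compound for 48 h at 37 °C; % is set by controls: 0 for no effect and ±100 for the full control effect; nearly all actives have a fitted effect of over 70% in size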
Mammal cell tox = qHTS Assay for Inhibitors of Fructose-1,6-bisphosphate Aldolase from Giardia Lamblia: Mammalian cellular toxicity; shares compounds with Giardia FBPA inh-1; Potency, µM (highest dose often 57.5 µM), inactives show at the highest dose viability change, negative = toxicity, most hits filed as inhibitors; actives 4% (n = 1,500); mammalian cell viability counter-screen, qHTS;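 note: Chinese hamster ovary cells used as mammalian cytotoxicity surrogate; viability measured as cellular ATP by luminescence; compound exposure lasted 48 h before reading; % is set by controls: 0 for no effect and ±100 for the full control effect; nearly all actives have a fitted effect of over 60% in size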
Giardia FBPA inh-2 = qHTS Assay for Inhibitors of Fructose-1,6-bisphosphate Aldolase from Giardia Lamblia: Primary screen confirmation. actives 5% (n = 1,500). Potency, µM (doses to about 57.5 µM), without a hit: at the top dose activity change, negative = inhibition, most hits filed as inhibitors. shares compounds with Giardia FBPA inh-1. purified Giardia aldolase enzyme activity, qHTS. AID 2787, 2010; note: % is set by controls: 0 for no effect and ±100 for the full control effect; nearly all actives have a fitted effect of over 45% in size
Rabbit FBPA inh = qHTS Assay for Inhibitors of Fructose-1,6-bisphosphate Aldolase from Giardia Lamblia: Rabbit FBPA Selectivity. shares compounds with Giardia FBPA inh-1. Rabbit muscle FBPA enzyme inhibition, selectivity counter-screen. Potency, µM (doses to about 57.5 µM), for inactives: at the top dose activity, negative = inhibition, actives largely listed as inhibitors. actives 4% (n = 1,500); note: % is set by controls: 0 for no effect and ±100 for the full control effect; nearly all actives have a fitted effect of over 60% in size
GAPDH counter = qHTS Assay for Inhibitors of Fructose-1,6-bisphosphate Aldolase from Giardia Lamblia: Coupling assay counterscreen confirmation; actives 6% (n = 1,500); Potency, µM (titrated, usually from 57.5 µM), for inactives: at the top dose activity change, negative = inhibition, most hits filed as inhibitors; shares compounds with Giardia FBPA inh-1; GAPDH coupling enzyme counterscreen, biochemical, qHTS; note: % is set by controls: 0 for no effect and ±100 for the full control effect; nearly all actives have a fitted effect of over 55% in size
* marks the source's active call; other numbers are inactive results; [ ] = dose if it differs, or a comment. A selection: hits, their analogues and other compounds. The true share with any hit is near 3.5%. Unless noted, calls come from the whole dose curve; as a rule, active = well fitted curve in the direction sought with a large enough effect; inconclusive = small, poorly fitted or top-dose-only effect, or another doubt; inactive = no such curve, though single readings can be large; an effect the other way counts as inactive or inconclusive. Potency is the fitted concentration of half-maximal effect.

`COc1ccc(C2C=C(c3ccccc3)Nc3nc(NC(=O)/C=C/c4ccccc4)nn32)cc1` (stereo not drawn) gave TbPYK inhibitor -24.1% and Sm TGR inh 0.7%.
Screening Cc1ccccc1C(=O)c1cccn1CC(=O)NCCCN1CCc2ccccc2C1 returned LmPK inh 1.7%[11.5 µM], TbPYK inhibitor -15.8%, Sm TGR inh -19.9%, Giardia FBPA inh-1 15.8µM*, RE007 growth inh -5.8%, Giardia growth inconclusive, Mammal cell tox -11.7%, Giardia FBPA inh-2 8.7%, Rabbit FBPA inh 10.0% and GAPDH counter 5.9%.
CCOC(=O)C1CCCN(CCC(=O)Nc2ccc(Br)c(C)c2)C1 (stereo not drawn) was read as LmPK inh -4.0%, TbPYK inhibitor 4.0%, Sm TGR inh -9.1%, NS1 inh 12.2%, Giardia FBPA inh-1 14.1µM*, RE007 growth inh -10.9%, Giardia growth inconclusive, Mammal cell tox -7.7%, Giardia FBPA inh-2 3.7%, Rabbit FBPA inh 7.8% and GAPDH counter 10.3%.
`COc1ccc(N2CCN(C(=O)CSc3nnc(C)c(=O)[nH]3)CC2)cc1` gave LmPK inh 21.1%, TbPYK inhibitor -5.7%, Sm TGR inh inconclusive, NS1 inh -2.7%, Giardia FBPA inh-1 12.6µM*, RE007 growth inh -7.7%, Giardia growth -12.4%, Mammal cell tox 7.6%, Giardia FBPA inh-2 -8.3%, Rabbit FBPA inh 11.0% and GAPDH counter 6.5%.
Screening O=C(NC(=S)Nc1ccccn1)c1cccc([N+](=O)[O-])c1 returned LmPK inh 1.5%, TbPYK inhibitor -0.2%, Sm TGR inh 24.4%, NS1 inh -0.3%, Giardia FBPA inh-1 15.8µM*, RE007 growth inh -15.8%, Giardia growth inconclusive, Mammal cell tox -7.3%, Giardia FBPA inh-2 4.7%, Rabbit FBPA inh 6.2% and GAPDH counter 13.4%.
Screening COc1cccc(NC(=O)Cn2c(=O)n(-c3cccc(OC)c3)c(=O)c3sc4ccccc4c32)c1 returned TbPYK inhibitor 6.9% and Sm TGR inh -7.9%.
Screening CCOc1ccccc1NC(=O)c1cc2cc(C)ccc2n1C returned TbPYK inhibitor 11.4% and Sm TGR inh 6.8%.
`CC(C)(C)c1cc(C(=S)N2CCN(CCO)CC2)cc(C(C)(C)C)c1O` gave LmPK inh 0.1%, TbPYK inhibitor inconclusive, Sm TGR inh 0.0%, NS1 inh -15.8%, Giardia FBPA inh-1 9.98µM*, RE007 growth inh 18.4%, Giardia growth -3.9%[10.4 µM], Mammal cell tox -4.0%, Giardia FBPA inh-2 -12.3%, Rabbit FBPA inh inconclusive and GAPDH counter inconclusive.
`O=c1[nH][nH]c(=S)n1-c1ccccc1C(F)(F)F` gave LmPK inh -9.5%, Sm TGR inh inconclusive, NS1 inh 3.2%, Giardia FBPA inh-1 17.7µM*, Giardia growth inconclusive, Mammal cell tox 11.8%, Giardia FBPA inh-2 -7.8%, Rabbit FBPA inh -3.2% and GAPDH counter -5.2%.
`CCOC(=O)c1nc(Nc2ccc(C(=O)OCC(C)C)cc2)c2ccccc2n1` gave TbPYK inhibitor 0.0% and Sm TGR inh 4.2%.
`O=C(NNC(=O)C12CC3CC(CC(C3)C1)C2)c1cnccn1` gave LmPK inh -6.8%, TbPYK inhibitor -8.7%, Sm TGR inh 4.7%, NS1 inh 3.4%, Giardia FBPA inh-1 5.5% and RE007 growth inh inconclusive.
`COc1ccccc1CNC(=O)CCCN1C(=O)CCn2nc(-c3cn(C)c4ccccc34)cc21` gave TbPYK inhibitor 1.4% and Sm TGR inh 4.1%.
`c1ccc2[nH]c(SN3CCOCC3)nc2c1` gave LmPK inh 12.9%, Sm TGR inh inconclusive, NS1 inh -6.5%, Giardia FBPA inh-1 3.55µM*, Giardia growth inconclusive, Mammal cell tox -3.8%, Giardia FBPA inh-2 3.4%, Rabbit FBPA inh -21.2% and GAPDH counter inconclusive.
For COc1ccc2c(c1)-c1nc(/N=C/c3cccc(OC)c3O)sc1CC2 the results were LmPK inh inconclusive, TbPYK inhibitor -5.3%, Sm TGR inh 5.1%, NS1 inh -64.3%, Giardia FBPA inh-1 1.41µM*, RE007 growth inh inconclusive, Giardia growth -27.6%[38.3 µM], Mammal cell tox -2.0%, Giardia FBPA inh-2 inconclusive, Rabbit FBPA inh inconclusive and GAPDH counter inconclusive.
Screening COC(=O)[C@@H](NC(=O)N1CCc2nc(-c3ccc(OC)cc3C)c3c(c2C1)CO[C@@H](c1ccccc1)C3)C(C)C returned LmPK inh 0.3%[11.5 µM] and Giardia FBPA inh-1 0.2%[12.9 µM].
For O=C(O)CC(Cn1[nH]nnc1=S)c1ccccc1 (stereo not drawn) the results were LmPK inh 3.9%, TbPYK inhibitor inconclusive, Sm TGR inh 0.7%, NS1 inh 0.6%, Giardia FBPA inh-1 15.8µM*, RE007 growth inh 11.8%, Giardia growth 66.0%, Mammal cell tox -9.4%, Giardia FBPA inh-2 -11.6%, Rabbit FBPA inh 3.7% and GAPDH counter 7.3%.

Screens from PubChem.
